According to PubChem BioAssay (NCATS):
Inconclusive results are not listed. Where a call stands in place of a potency, no number is given. The source made the active and inactive calls. Calls come from the whole dose curve; as a rule, active = well fitted activation curve with a large enough effect; inconclusive = small, poorly fitted or top-dose-only effect; inactive = flat fitted curve, though single readings scatter.

Assay: qHTS for Activators of Parkin Expression: LOPAC Validation Assay (NLuc Reporter) (AID 720572)
Details: Parkin promoter NanoLuc reporter cells, luminescence; series mostly up to 46.1 µM
Text: Parkin is an E3 ubiquitin ligase localized in the cytosol of cells expressed in many tissues, including brain, skeletal muscle, heart and liver tissues. One hour after stress induction by mitochondrial uncouplers (which mimic mitochondria damage by decreasing the mitochondrial inner membrane electrochemical gradient that is used to produce ATP), Parkin translocates from the cytosol to mitochondria in many cultured cell types, including neurons and HeLa cells. Administration of other mitochondrial poisons, such as Paraquat and azide in cells lacking mitochondrial DNA (mtDNA), induces Parkin translocation to mitochondria. […] It was proposed that Parkin (together with Pink1) mediates a mitochondrial quality control pathway to maintain organelle population fidelity by removing damaged mitochondria. Understanding the normal physiologic role of Parkin (and Pink1) may uncover novel treatment strategies for sporadic Parkinson's disease patients with mutation in these genes.
A cell based qHTS in 1536 well format was developed assess modulation of Parkin expression using a neuronal cell line that stably expresses a stably expresses a luminescent coincidence reporter (FLuc and NLuc reporters) behind the Parkin promoter. The LOPAC library is used to validate the assay for quantitative high-throughput screening. The data herein reports the signal from the NLuc reporter. An increase in this signal = activation of Parkin expression. For this assay , a positive control normalized signal increase corresponding to a high quality qHTS curve class in both luminescent channels is the desired outcome for this assay.
NIH Chemical Genomics Center [NCGC]
NIH Molecular Libraries Probe Centers Network [MLPCN]
Assay Submitter (PI): Richard Youle, National Institute of Neurological Disorders and Strokes (NINDS), NIH
[1] Narendra, D., et al., Parkin is recruited selectively to impaired mitochondria and promotes their autophagy. J Cell Biol, 2008. 183(5): p.
[2] Suen, D.F., et al., Parkin overexpression selects against a deleterious mtDNA mutation in heteroplasmic cybrid cells. Proc Natl Acad Sci U S A, 2010. […] 11835-40.
[3] Cheng K, Inglese J. A coincedence reporter-gene system for high-throughput screening. Nat Methods. 2012: 9(10);937
Five microliters (1,500 cells/well) of the Parkin coincidence reporter cells were seeded to 1536 well assay plates (Greiner Catalog # 789173-F) and incubated at 37 C, 5% CO2 for 24 hours. Compounds (23 nL) were pinned using the Kalypsys robotic system equipped with 1536 pin head adaptor in 7-point dose response. The assay plates were incubated for additional 24 hr at 37 C, 5% CO2 followed by a volume reduction in each well to 2 uL using an automated plate washer/aspirator. Following the volume reduction,2 uL of FLuc detection reagent and plates were incubated for 10 minutes at room temperature. The FLuc luminescence signal was obtained using the PerkinElmer ViewLux plate imager and then 2 uL of NanoLuc detection reagent was added to the plates. After another 10 minute incubation, NanoLuc signal was obtained using the PerkinElmer ViewLux plate imager as before. Data from each channel was normalized to DMSO (neutral control) and the positive control compounds (100%).
For `COc1ccccc1CNCCCCCCNCCCCCCCCNCCCCCCNCc1ccccc1OC`, the Potency was “inactive”. With `CN1CCc2ccccc2Cc2[nH]c3ccccc3c2CC1` the Potency was “inactive”. For `Nc1nc(SCc2ccc([N+](=O)[O-])cc2)c2ncn([C@@H]3O[C@H](CO)[C@@H](O)[C@H]3O)c2n1`, the Potency was “inactive”. In the case of `NCCCCCCCCCCN`, the Potency is reported as “inactive”. In the case of `CC(C)NC[C@H](O)COc1cccc2[nH]ccc12`, the Potency is reported as “inactive”. In the case of `O=c1[nH]c2cc(C(F)(F)F)ccc2n1-c1cc(C(F)(F)F)ccc1O`, the Potency is reported as “inactive”. In the case of `CN1CCc2cccc3c2C1Cc1ccc(O)c(O)c1-3` (stereo not given), the Potency is reported as “inactive”. In the case of `Nc1nc(Cl)nc2c1ncn2[C@@H]1O[C@H](COP(=O)(O)OP(=O)(O)OP(=O)(O)O)[C@@H](O)[C@H]1O`, the Potency is reported as “inactive”. With `N.N.N.N.N.N.N.N.N.N.N.N.N.N.O.O.[Ru+4].[Ru+5].[Ru+5]` the Potency was “inactive”. With `O=C(O)CCCC[C@@H]1CCSS1` the Potency was “inactive”. For `CSc1nc(N)c2ncn([C@@H]3O[C@H](COP(=O)(O)OP(=O)(O)OP(=O)(O)O)[C@@H](O)[C@H]3O)c2n1`, the Potency was “inactive”. For `COc1cccc(OC)c1OCCNCC1COc2ccccc2O1` (stereo not given), the Potency was “inactive”. For `CCCCCCCC/C=C\CCCCCCCC(=O)NCCO`, the Potency was “inactive”. With `CO/S(=N\S(=O)(=O)c1ccc(Cl)cc1)c1ccc([N+](=O)[O-])cc1` (stereo not given) the Potency was “inactive”. With `O=C(O)c1cc([N+](=O)[O-])ccc1NCCCc1ccccc1` the Potency was “inactive”. With `Cc1ccccc1CNc1ncnc2c1ncn2C1OC(CO)C(O)C1O` (stereo not given) the Potency was “inactive”. With `CC1(C)CCC=[N+]1[O-]` the Potency was “inactive”. In the case of `Cc1cc2c(cc1Cl)N(C(=O)Nc1ccc(Oc3cccnc3C)nc1)CC2`, the Potency is reported as “inactive”. In the case of `O=S(=O)(c1cccc2c(I)cccc12)N1CCCNCC1`, the Potency is reported as “inactive”. For `CN=c1nc(-c2ccccc2)n(-c2ccccc2)s1`, the Potency was “inactive”. For `C=C[C@H]1CN2CC[C@@H]1C[C@@H]2[C@@H](O)c1ccnc2ccc(OC)cc12`, the Potency was “inactive”. In the case of `N=c1ccn2c(n1)O[C@H]1[C@H](O)[C@@H](CO)O[C@H]12`, the Potency is reported as “inactive”. With `NCCCCC(=O)O` the Potency was “inactive”. With `Nc1nc(Cl)nc2c1ncn2[C@@H]1O[C@H](CO)[C@@H](O)[C@H]1O` the Potency was “inactive”. For `CC12C(=O)OC(=O)C1(C)C1CCC2O1` (stereo not given), the Potency was “inactive”. For `c1ccc(-c2ccccn2)nc1`, the Potency was “inactive”. With `c1cnc2c(c1)ccc1cccnc12` the Potency was “inactive”. In the case of `NC[C@@H]1O[C@H](C23CC4CC(CC(C4)C2)C3)Cc2c1ccc(O)c2O`, the Potency is reported as “inactive”. For `CC(=O)SCC[N+](C)(C)C`, the Potency was “inactive”. In the case of `O=C(O)CC[C@@H](C(=O)O)N1C(=O)c2ccccc2C1=O`, the Potency is reported as “inactive”. With `C=CC(=O)c1ccc(CCCCCC)cc1` the Potency was “inactive”. For `Nc1nc(Nc2ccccc2)nc2c1ncn2[C@@H]1O[C@H](CO)[C@@H](O)[C@H]1O`, the Potency was “inactive”. For `CC(C)NC[C@@H](O)c1ccc(O)c(O)c1`, the Potency was “inactive”. With `C=CC(N)CCC(=O)O` (stereo not given) the Potency was “inactive”. With `N#C/C(=C\c1c[nH]c2ccccc12)C(=O)c1ccc(O)c(O)c1` the Potency was “inactive”. With `CCN(CC)c1ncnc2c1ncn2[C@@H]1O[C@H](COP(=O)(O)OP(=O)(O)C(Br)(Br)P(=O)(O)O)[C@@H](O)[C@H]1O` the Potency was “inactive”. With `NS(=O)(=O)C#Cc1ccccc1` the Potency was “inactive”. For `CCN1/C(=C/C(C)=O)Sc2ccc(OC)cc21`, the Potency was “inactive”. With `OC[C@H]1O[C@@H](n2cnc3c(Nc4ccccc4)ncnc32)[C@H](O)[C@@H]1O` the Potency was “inactive”. With `O=C(Nc1cccc(C(=O)Nc2ccc(S(=O)(=O)O)c3cc(S(=O)(=O)O)cc(S(=O)(=O)O)c23)c1)Nc1cccc(C(=O)Nc2ccc(S(=O)(=O)O)c3cc(S(=O)(=O)O)cc(S(=O)(=O)O)c23)c1` the Potency was “inactive”.
